Screening data: PubChem BioAssay, National Center for Advancing Translational Sciences (NCATS)
In the library only some 10% were active in any assay of this set; here they are far more common.
NIH3T3 tox: Cytotoxic Profiling in NIH 3T3 Cell Line of Diverse Libraries Using Quantitative High-Throughput Screening | NIH 3T3 viability, CellTiter-Glo ATP luminescence, 48-72 h | Potency, µM (top dose mostly 96.7 µM), for inactives: at the top dose activity change, negative = cytotoxicity, most hits filed as inhibitors | 4.3% of 94,000 active | AID 1345082, 2018; further: nearly all actives have a fitted effect of over 55% in size
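Cytotoxicity is measured as loss of cellular ATP: NIH 3T3 cells (400/well) are exposed to compound for 48 or 72 hr at 37 °C, then CellTiter-Glo luminescence is imaged after 10 min at room temperature.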
HEK cytotox: Cytotoxic Profiling in HEK 293 Cell Line of Diverse Libraries Using Quantitative High-Throughput Screening | HEK 293 viability, ATP luminescence (CellTiter-Glo), 48-72 h | Potency, µM (highest dose often 115 µM), inactives show at the top dose activity change, negative = cytotoxicity, usual class: inhibitors | 6.6% of 94,000 active; further: nearly all actives have a fitted effect of over 60% in size
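Cells seeded first (HEK 293, 250 cells/well), then compound added by pintool. Incubation ran 48 or 72 hr at 37 degree Celsius. CellTiter-Glo was added and luminescence imaged after 10 min at room temperature.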
hNpr1 antagonist: Natriuretic polypeptide receptor (hNpr1) antagonism - Primary qHTS | Potency, µM (series often up to 46.3 µM), for the others: at the top dose activity change, negative = inhibition, hits mostly inhibitors | HEK293 hNpr1 GloSensor cGMP, ANP-stimulated luminescence | Atrial natriuretic peptide receptor 1 (Homo sapiens), P16066 | 1.6% of 76,000 active; calls by dose curve; further: nearly all actives have a fitted effect of over 60% in size
Target sequence (P16066 whole entry, looked up): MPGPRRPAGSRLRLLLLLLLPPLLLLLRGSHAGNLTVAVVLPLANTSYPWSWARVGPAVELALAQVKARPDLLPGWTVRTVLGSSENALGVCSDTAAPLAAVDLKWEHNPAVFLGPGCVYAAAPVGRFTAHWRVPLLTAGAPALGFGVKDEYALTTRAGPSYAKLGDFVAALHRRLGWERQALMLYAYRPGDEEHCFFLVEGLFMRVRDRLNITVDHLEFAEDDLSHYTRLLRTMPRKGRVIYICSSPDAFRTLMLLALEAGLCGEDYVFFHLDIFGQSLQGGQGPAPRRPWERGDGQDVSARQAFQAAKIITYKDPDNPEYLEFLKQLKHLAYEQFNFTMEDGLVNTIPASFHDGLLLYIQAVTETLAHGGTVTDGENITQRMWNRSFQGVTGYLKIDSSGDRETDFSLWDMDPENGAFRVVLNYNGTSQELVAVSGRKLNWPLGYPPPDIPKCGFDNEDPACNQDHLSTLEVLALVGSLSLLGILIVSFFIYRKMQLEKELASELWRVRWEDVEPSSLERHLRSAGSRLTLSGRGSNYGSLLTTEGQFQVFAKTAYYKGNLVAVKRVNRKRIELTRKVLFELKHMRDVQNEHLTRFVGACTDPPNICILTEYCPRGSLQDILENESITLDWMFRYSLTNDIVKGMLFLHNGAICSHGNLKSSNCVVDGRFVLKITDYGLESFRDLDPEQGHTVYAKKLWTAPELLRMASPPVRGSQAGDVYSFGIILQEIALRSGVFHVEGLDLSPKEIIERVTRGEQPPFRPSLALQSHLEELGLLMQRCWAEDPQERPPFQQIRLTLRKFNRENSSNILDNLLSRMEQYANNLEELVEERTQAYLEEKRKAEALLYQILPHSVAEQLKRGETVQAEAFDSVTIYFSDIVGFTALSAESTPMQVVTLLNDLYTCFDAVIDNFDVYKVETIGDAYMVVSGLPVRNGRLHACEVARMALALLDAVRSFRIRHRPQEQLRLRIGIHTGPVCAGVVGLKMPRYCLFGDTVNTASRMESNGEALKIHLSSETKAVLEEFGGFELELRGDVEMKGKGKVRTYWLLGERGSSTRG
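Compound pre-incubated 30 min at room temperature on GloSensor-loaded HEK293 cells stably carrying hNpr1 and the pGS-40F cGMP biosensor. Stimulation uses hNppA at 0.1 nM final; luminescence is taken at baseline and 20 min post-agonist.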
GPT2 inh: Primary qHTS assay for inhibitors of Glutamate pyruvate transaminase 2 (GPT2). Alanine aminotransferase 2 (Homo sapiens), Q8TD30. Recombinant GPT2, coupled pyruvate oxidase/HRP Amplex Red fluorescence. Potency, µM (titrated, usually from 57.7 µM), for the others: top-dose activity change, negative = inhibition, most hits filed as inhibitors. 0.25% of 100,000 active. AID 1671188, 2021; further: nearly all actives have a fitted effect of over 60% in size
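GPT2 10ng/uL, a-KG 250uM, L-Ala 2mM, HEPES pH7.5 + 0.0001% Tween; 30 min RT. Then Amplex mix (PO/HRP/ThPP), 30 min RT dark, fluorescence. AOA 50uM used as positive control.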
Luciferase inh: Firefly luciferase inhibition profiling of diverse chemical library using quantitative high-throughput screening; purified P. pyralis luciferase, luminescence, biochemical; Potency, µM (top dose mostly 115 µM), actives largely listed as inhibitors; 2.5% of 76,000 active; AID 1347043, 2019; further: nearly all actives have a fitted effect of over 65% in size
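Luminescence read by CCD imaging after purified firefly luciferase (10nM final) was added to substrate buffer holding 10uM D-luciferin and 10uM ATP, pH 7.5, pre-dosed with compound.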
* = called active by the depositor; i = inactive; ? = inconclusive; nt = no result given; ! = not confirmed by another sample; [ ] = remark or other dose. Unless noted, the call rests on the fitted dose curve; in most records, active means well fitted curve in the direction sought with a large enough effect; inconclusive means small, poorly fitted or top-dose-only effect, or another doubt; inactive means no such curve, though single readings can be large; an effect the other way counts as inactive or inconclusive. On the % scale 0 is the no-effect control and ±100 the full control effect; potency means the concentration at half of the fitted maximal effect.

SMILES	NIH3T3 tox	HEK cytotox	hNpr1 antagonist	GPT2 inh	Luciferase inh
CCCN1CCCCC12Cc1ccccc1CN(C(=O)c1c(C)noc1C)C2 (stereo not given)	32µM*	?	nt	i	nt
Cc1ccc(CNC[C@H]2O[C@H](Cc3cc(-c4ccc(F)cc4)on3)CC[C@@H]2O)cc1	32µM*	40µM*	-23%[70.6 µM]	0%[88.5 µM]	i
CCC(=O)NC[C@@H]1CC[C@H]2C[C@@H]1C2(C)C	-27%[174 µM]	-11%[230 µM]	6%[70.6 µM]	i	i
O[C@@H]1C[C@@H](c2nc(-c3ccc4c(c3)OCO4)no2)N(CCCc2ccccc2)C1	?	?	-4%[70.6 µM]	-5%[88.5 µM]	35µM*
O=C(NC1CCCCCCC1)c1ccc(Cn2ccn3nc4c(c3c2=O)CCCC4)cc1	?	32µM*	-18%	-8%	i
O=C(c1ccncc1)N1CCC2(CC1)NCCc1c2[nH]c2ccccc12	-25%	-20%	0%	i	i
CCOC(=O)[C@@H]1[C@H]2c3ccccc3N(CCOC)C(=O)[C@H]2N(C(=O)c2ccccc2)[C@@H]1c1ccccc1	?	35µM*	nt	nt	nt
CCC(=O)N1CCN(c2nc3c(s2)CC(C(=O)Nc2ccc4c(c2)OCO4)CC3)CC1 (stereo not given)	?	14µM*	2%	-20%	i
CC(c1cccs1)N(C)Cc1cccc2ccccc12 (stereo not given)	?	112µM*	19%[70.6 µM]	i	?
CCCN(C)c1nccnc1OC1CCN(C(=O)c2ccc(OC)cc2)C1 (stereo not given)	-23%	45µM*	-15%	-13%	40µM*
Cn1c(CCC(=O)N2CC[C@@H](O)C2)nc2cc(S(=O)(=O)N3CCCC3)ccc21	-16%	0%	0%	4%	i
COCCN1C(=O)c2cccn2CC1CNC(=O)c1ccc2ccccc2n1 (stereo not given)	-10%	?	-3%	i	i
O=C(NC1CC1)[C@@H]1CN(Cc2ccc(F)cc2F)C[C@H]1CO	-20%	?	2%	-14%	i
Cn1ncc2c(C(=O)NC3CC3)cc(-c3cccnc3)nc21	40µM*!	63µM*!	nt	5%[88.5 µM]	nt
CC#CCn1cc2c3c(cccc31)[C@H](CC(C)C)N[C@H](C(=O)NC1CCCC1)C2	35µM*	45µM*	-9%[70.6 µM]	-4%[88.5 µM]	i
Cn1cc(-c2cnc(Nc3cnccn3)c3c2CCO3)cn1	?	2%[172 µM]	-1%[70.6 µM]	-30%[88.5 µM]	?
COCC(=O)N1CCCC(c2nn(-c3cccc(Cl)c3)c(=O)[nH]2)C1 (stereo not given)	4%	-6%	-4%	i	i
Cc1nn(-c2ccc(F)cc2)c(C)c1[C@@H]1C=C[C@@H](NC(=O)c2ccco2)C1	?	?	?	i	?
O=C(Nc1ccccc1)[C@H]1O[C@H](CCN2CCN(c3ccccc3)CC2)CC[C@@H]1O	-23%[174 µM]	?	2%[70.6 µM]	i	i
CSc1ccc(-c2cccc(CN3CCC(NC(=O)c4ccccc4C)CC3)c2)cc1	-23%	-35%	nt	nt	nt
O=C(Cc1ccsc1)N1CCC(n2cc(-c3nc(-c4ccccc4)no3)nn2)C1 (stereo not given)	-27%	?	-28%	i	56µM*
Cc1cc(C)cc(-c2ccc(CN3CCCC3C(=O)NCC3CC3)cc2)c1 (stereo not given)	40µM*	40µM*	nt	i	nt
COc1ccccc1-c1[nH]nc2ncc(-c3cccc(F)c3)nc12	nt	nt	nt	-6%[88.5 µM]	nt
COc1ccc(-c2cc(N3CCN(C(=O)c4ccc(OC)c(F)c4)CC3)n[nH]2)cc1	?	?	-21%	i	i
Cn1ccc(C(=O)N2CCC3(CC2)OC(=O)N(Cc2ccccc2F)C3(C)c2ccccc2)n1 (stereo not given)	?	-11%	-1%	-7%	i
CC1=C[C@@H](CNC(=O)c2ccccc2)[C@H](C(C)C)C[C@H]1Cc1nc2ccncc2[nH]1	?	79µM*	?	i	i
